As a reminder, the inhibition is the change of the read-out against control, counted positive when it falls.

Several values for one entry are separate records, joined by “and”; a condition that tells them apart may be missing. Equal entries are not always repeated. About 3,000 (1%) of roughly 290,000 compounds were called active. The list comes from a sample in which actives are over-represented; it also holds similar structures and randomly drawn compounds. Values without a mark were called inactive. No stated cut-off is given here; in the data, active means inhibition mostly above about 36% (no sharp cut-off); inactive means mostly below about 34%.

The record followed here is PubChem BioAssay AID1578 (Sanford-Burnham Center for Chemical Genomics, 2009).

The test in a line: inhibition of NOD1-driven NF-kB reporter – cell-based, luminescence, uHTS, primary screen (AID 1578).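 Further: HEK-293T reporter cells stimulated with the NOD1 agonist gamma-tri-DAP.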 The note with it: NOD1-driven NF-kB luciferase reporter cells, at 4 µM, hits give high values. For orientation: In a reporter assay the amount or activity of a reporter protein is the signal.
As to `CCCCN(C)C(=O)C1CCC(CNS(=O)(=O)c2ccc3c(c2)CC(C)N3C(C)=O)CC1` (centres undefined), the inhibition is -1.6%.
The figure for `COc1ccc(CNc2ncnc3cc(OC)c(OC)cc23)cc1OC` is -17%.
The result for `CCOC(=O)C1=C(N)Oc2cc(O)ccc2C1c1cccc([N+](=O)[O-])c1` (centres undefined) reads 41.2%; that for `Cc1nc(N2CCOCC2)nc(OCCN(C)C)c1[N+](=O)[O-]`, -6.3%.
The figure for `CC[n+]1c(/C=C2/C=C(C)CC(C)(C)C2)sc2ccc(OC)cc21` is 77.4% (active).
Consider `CC(Cl)C(=O)c1c[nH]c2ccccc12` (centres undefined), for which the inhibition is -10.4%.
As to `Cc1ccc(-c2nc(C=Nc3ccccc3)c(O)o2)cc1`, the inhibition is -33.7%.
In the case of `Nc1nc(CCl)nc(N(c2ccccc2)c2ccccc2)n1`, the inhibition was 50.5% (active).
The result for `CC1CCCCC1NC(=O)CCn1ccc2cc(S(=O)(=O)N3CCCC3)ccc21` (centres undefined) reads 13.3%.
The figure for `N#C/C(=C\C=C\c1ccccc1)C(=O)N1CCCC1` is 23.1%; for `CCOc1cc(C(=O)Nc2ccc([N+](=O)[O-])cn2)cc(OCC)c1OCC` it is -21.2%; for `O=Nc1c(O)n(Cc2cccc(C(F)(F)F)c2)c2ccccc12` it is 82.8% (active).
The result for `CCOC(=O)NC(=O)/C(C#N)=N\Nc1ccc(Cl)cc1` reads -37.5%; that for `COc1ccc(N2C(=O)c3ccccc3NC2c2cccnc2)cc1` (centres undefined), -14.4%; that for `COc1cccc2sc(/N=C/N(C)C)nc12`, 4.3%.
Consider `Cc1ccc(-c2ccc(S(=O)(=O)NCC3CCCO3)cc2)cc1` (centres undefined), for which the inhibition was 47.8%.
The result for `Cc1ccc(N2C(S)=C(C#N)C(=O)NC2c2ccco2)cc1` (centres undefined) reads -33.2%; that for `CCOC(=O)c1cnc2ccc(OCC)cc2c1NCc1ccccc1OC`, 72.7% (active).
The figure for `CCC(O)C1CCN(C(=O)c2cc(COc3ccc4ncccc4c3)on2)CC1` (centres undefined) is 52.9%.
Turning to `CSc1ccccc1OCc1cc(C(=O)N2CCC(Oc3cccnc3)CC2)no1`, the inhibition was -30.2%.
The result for `COc1ccc(NC(=S)N2CCC(NC(=O)c3ccc(F)cc3)CC2)cc1` reads -29%; that for `COc1ccc(NC(=S)NCCc2c[nH]c3ccccc23)c(OC)c1`, 17.2%.
The figure for `COc1ccc(C(=O)NCCCc2nc3ccccc3n2Cc2cc(C)ccc2C)cc1OC` is -28.5%; for `O=C(Nc1cccc(O)c1)c1ccc([N+](=O)[O-])cc1Cl` it is -22.7%; for `CC(C)(C)OC(=O)CN1c2cccc3cccc(c23)S1(=O)=O` it is -5.8%.
The figure for `Cc1cc(C(=O)CSc2nc(N)cc(=O)[nH]2)c(C)n1-c1ccc(OC(F)F)cc1` is 45.3% (active); for `Cc1cccc(C)c1N1CCN(c2nc(N(C)C)oc(=O)c2C#N)CC1` it is 18.2%; for `CC(=O)c1c(C)[nH]c(C(=O)Nc2nc(C)cs2)c1C` it is 12.4%.
Take `COc1ccc2sc(NC(=O)CC(C)C)nc2c1`: the inhibition was -66.7%.
The result for `Cc1cccc(N2C(=O)C3C4C=CC(CC4)C3C2=O)c1` (centres undefined) reads -21.6%; that for `COc1ccc2c(c1)c(CC(=O)Nc1nnc(C3CC3)s1)c(C)n2C(=O)c1ccc(Cl)cc1`, 64.9% (active); that for `C/C(=N\NC(=O)c1ccccn1)c1ccc(C(=O)O)s1`, 6.8%.
Regarding `CCOc1ccc(NC(=O)c2cc(=O)[nH]c3ccccc23)cc1`, the inhibition was -21.6%.
The result for `O=C1c2ccc(Oc3ccc([N+](=O)[O-])cc3)cc2C(=O)N1CCO` reads -16.9%; that for `CCOc1ccc(NC(=O)Nc2cccn(Cc3ccccc3)c2=O)cc1`, 44.3% (active); that for `Cc1ccccc1NC(=O)c1ccc(NS(=O)(=O)c2cc(C(C)(C)C)cc(C)c2C)cc1`, -29.6%.
For the molecule `CCCC(c1nnnn1Cc1cccs1)N1CCN(C2CCCC2)CC1` (centres undefined), the inhibition is -49.9%.
The figure for `C=CCn1c2ccccc2c2nnc(SCCCn3c(=O)[nH]c4ccccc43)nc21` is 60.9% (active); for `Nc1nc(=S)[nH]c2c1C1(CCCCC1)Cc1ccccc1-2` it is -16.2%.
The figure for `O=C(O)CCN1C(=O)c2ccc(Oc3ccc([N+](=O)[O-])cc3)cc2C1=O` is -1.1%.
Consider `CCCc1ccc(-c2ccc(/C=C/C(=O)O)cc2)nc1`, for which the inhibition is 76.4% (active).
As for `COC(=O)c1ccc(/C=N/NC(=O)c2ccc3nc[nH]c3c2)cc1`, the inhibition was -10.6%.
The figure for `O=c1c2cc(NC(=S)N3CCCCC3)ccc2nc2n1CCCCC2` is -32.7%; for `CC(C)c1ccc2c(c1)C1Cc3ccccc3C1N2` (centres undefined) it is -15.3%.
Take `O=C(CN1CCCCC1)Nc1ccc(N2CCCCCC2)cc1`: the inhibition is -21%.
The result for `CC(C)(C)c1cc(CN2CCN(CCO)CC2)cc(C(C)(C)C)c1O` reads 45.2%; that for `O=C1NC(=S)N/C1=C/c1cccnc1`, 16.2%.
The figure for `N#CCCN(C(=O)COc1ccc(Cl)cc1Cl)c1ccccc1` is -24.1%; for `Cc1c(C(=O)N2CCCC2)sc(NC(=O)c2ccco2)c1C#N` it is 48.7% (active); for `COC(=O)c1cn(NC(=O)c2ccccc2[N+](=O)[O-])c(=O)c2ccccc12` it is -27.3%.
For `O=C(NCCc1ccccc1)c1cc2ncc(Br)cn2n1`, the inhibition is -28.5%.
The result for `COc1cc2c(cc1OC)C(c1ccccc1)N(C(=O)CCl)CC2` (centres undefined) reads 43.6%; that for `Fc1cccc(CNc2ncnc3cc(Cl)ccc23)c1F`, 0.2%.
The result for `N#CC(C(=O)OC1CCCCC1)c1nc2ccccc2nc1N1CCCCC1` (centres undefined) reads 4.5%.
Take `CC(C)c1ccc(NC2CCCN(C(=O)c3cccc(N4CCNC4=O)c3)C2)cc1` (centres undefined): the inhibition was 30.5%.
As to `O=C(NCc1nnc(SCC(=O)N2CCCC2)o1)c1ccccc1`, the inhibition is -0.1%.
For the molecule `COCCNC(=O)/C(C#N)=C/c1nc(N(C)C)n(-c2ccc(F)cc2)c1Cl`, the inhibition was -7.8%.
With `Cc1ccc(N(CCC#N)C(=O)CCl)cc1C`, the inhibition was 97.7% (active).
The result for `CCOc1cccc(=O)c2c(C)n(-c3ccc(C(=O)O)cc3)c(C)c12` reads -22.7%; that for `CCOc1ccc(C(=O)Nn2cnnc2)cc1OCC`, -0.7%.
Take `CCOC(=O)N1CCN(C(=O)c2ccc3c(c2)sc2nc(-c4ccc(OC)cc4)cn23)CC1`: the inhibition is -15.5%.
The result for `Cc1cc(NC(=O)Nc2cccc(C(F)(F)F)c2)no1` reads -7.7%; that for `Cc1ccc(C(=O)n2nc(-c3ccco3)nc2N)cc1`, -20.6%.
As for `N#CCCN(C(=O)Nc1ccc(Cl)cc1)c1ccccc1`, the inhibition was -13%.
The result for `COc1cc(CN2CCCCCC2)cc(OC)c1OC` reads -23%; that for `CCC(C)(C)NC(=O)C(c1ccc(OC)cc1)N(C(=O)CCC(=O)Nc1cc(C)on1)c1ccc(F)cc1` (centres undefined), -11.7%.
With `CCc1nn2c(N)c(/C=C3\C=Nc4ccccc43)c(=O)nc2s1`, the inhibition is -37.5% and 2.9%.
The figure for `CCCc1nn2c(N)c(/C=C3\C=Nc4ccccc43)c(=O)nc2s1` is -56% and -14.1%; for `Cc1nc(-c2ccc(C(=O)Nc3cccc(Br)c3)cc2)cs1` it is 47.3% (active); for `Cc1nc2c3cc(Cl)ccc3n(CCN3CCCCC3)c2s1` it is -5.1%.
For `Cc1cc(C(=O)CCl)c(C)n1-c1cccc([N+](=O)[O-])c1`, the inhibition is 77.4% (active).
For `CC(OC(=O)c1ccco1)C(=O)Nc1ccc(Cl)cn1` (centres undefined), the inhibition is -26.7%.
The result for `CN(C)c1nc(C=C(C#N)C#N)c(Cl)n1-c1ccc(F)cc1` reads 80.7% (active).
The result for `CCOC(=O)c1c(CN2CCOCC2)n(-c2ccccc2)c2cc(Br)c(O)cc12` reads 67% (active); that for `COC(=O)Nc1nc(-c2ccc(F)cc2)c(C)s1`, -56.3%; that for `CCOC(=O)C1(Cc2ccccc2C)CCCN(C(=O)c2ccnn2C)C1` (centres undefined), -17.1%.
The figure for `CC1CCc2nc(NC(=O)CCSc3ccccc3)sc2C1` (centres undefined) is -19.7%.
As to `COc1cccc(NC(=O)Cc2ccc3ccccc3c2)c1`, the inhibition is 15.2%.
For `Cc1ccc2cc(CCNC(=O)c3cccc([N+](=O)[O-])c3)c(=O)[nH]c2c1`, the inhibition was 26.4%.
The result for `C/C(=N\NC(=O)c1ccccc1NC(=O)c1ccc(Cl)cc1)c1ccncc1` reads 60.4% (active); that for `O=C(CSc1nc2ccccc2[nH]1)N1CCN(c2ccccc2)CC1`, -37.6%; that for `O=C(c1ccc(Br)cc1)N(c1ccccn1)C1CCCCC1`, -12.8%.
The result for `Oc1ccc(Br)cc1-c1cc(-c2ccccc2)n[nH]1` reads -13.2%; that for `O=C(Nc1cccc(F)c1)N1CCC(n2c(=O)[nH]c3ccccc32)CC1`, -2.7%.
For `Cc1[nH]n(-c2ccccc2)c(=O)c1C=Nc1cccc2cccnc12`, the inhibition was 45.4%.
The figure for `CCCCN(C)S(=O)(=O)c1cc2c3c(c1)CCC(=O)N3CCC2` is -4.1%; for `Cc1cc(C(=O)NCCc2ccccc2)c2cc(F)ccc2n1` it is 1.9%; for `COc1ccccc1C(=O)Nc1ccccc1C(=O)NCc1ccco1` it is 25.7%.
For `O=C(Nc1ccc2oc(-c3ccncc3)nc2c1)c1ccc([N+](=O)[O-])o1`, the inhibition is 22.8%.
The result for `CCOc1ccccc1NC(=O)CSc1nc2c(c(=O)n1C)SC(C)C2` (centres undefined) reads -16.7%.
On to `Cc1ccc(S(=O)(=O)c2nc(-c3ccccc3F)oc2N2CC(C)OC(C)C2)cc1` (centres undefined), for which the inhibition is -20%.
The result for `COCc1nnc(NC(=O)C2CCN(C(=O)c3ccco3)CC2)s1` reads -4%.
The figure for `S=C(Nc1ccccc1)N1CCOCCOCCN(C(=S)Nc2ccccc2)CCOCCOCC1` is -11%; for `Cc1cc(Oc2ccccc2)nc(-c2ccccc2O)n1` it is -12.6%.
